Survival data for 92 compounds are collected here from PubChem BioAssay AID463173 (ICCB-Longwood Screening Facility, Harvard Medical School, 2010).

Among all 52,000 compounds or so, about 1,700 (3.3%) were called active. Cut-off read from the data, not from the text of the source: active = survival mostly below about 52% (no sharp cut-off); inactive = mostly above about 56%. The sample as a whole holds a higher share of actives than the screen did.

This assay deals with Wild type. Nature of the assay: growth inhibition of S. aureus wild type versus tarO mutant, primary screen, teichoic acid synthesis inhibitors, RN4220, OD600 (AID 463173). The conditions noted are these: S. aureus RN4220 wild type/DeltatarO growth, OD600, 18 h, stronger effect = lower value, screened at 18.75 µg/mL (by protocol).
For the compound `CCOc1ccc(-c2nc(-c3ccccc3)c(-c3ccccc3)[nH]2)cc1OCC`, the survival is 163% (inactive). Turning to `COc1ccc(-c2cc(C(=O)Nc3cccnc3Cl)no2)cc1OC`, the survival is 140% (inactive). The figure for `Cc1cc(N2CCC(C)CC2)nc2ccc(NC(=O)CCC(=O)N3CCN(c4cccc(C(F)(F)F)c4)CC3)cc12` is 64% (inactive); for `CCOc1ccc(CNS(=O)(=O)c2ccc3c(c2)CC(C)N3C(C)=O)cc1OC` (configuration not stated) it is 70% (inactive).

In the case of `Cc1cccc(NC(=O)CCNS(=O)(=O)c2ccc3c(c2)CCCC(=O)N3)c1C`, the survival is 80% (inactive). In the case of `Cc1ccc(SCC(=O)Nc2ccc3oc(-c4cccc(C)c4)nc3c2)cc1` it was 96% (inactive); in that of `O=C(Nc1ccc(OCc2cc(=O)n3c4c(sc3n2)CCCC4)cc1)c1cccc(F)c1`, 78% (inactive); in that of `COc1ccc(NC(=O)Cn2cc(S(=O)(=O)c3ccccc3)c(=O)c3cc4c(cc32)OCO4)cc1`, 79% (inactive). The figure for `CC(C)CCNC(=O)CN1C(=O)CCn2nc(-c3cn(C)c4ccccc34)cc21` is 87% (inactive). The figure for `C/C(=N/OCC(=O)Nc1sc2c(c1C#N)CCCC2)c1cccs1` is 111% (inactive); for `Cc1ccc(S(=O)(=O)C(CNC(=O)c2ccc(F)c(F)c2)c2ccco2)cc1` (configuration not stated) it is -6% (active); for `CCN(CC)C(=O)c1sc2c(c1C)c(=O)n(-c1ccc(C)c(C)c1)c(=O)n2Cc1cc(=O)n2c(C)cccc2n1` it is 22% (inactive).

For `CCOc1ccc(OCC)c(Nc2cc(C)nc3nc(-c4ccco4)nn23)c1`, the survival is -1% (active). `CCOC(=O)C(C)NC(=O)c1c(C)oc2ncn(CC(C)C)c(=O)c12` (configuration not stated): the survival was 72% (inactive). In the case of `COc1cc(Cl)c(C)cc1NC(=O)c1nn(-c2ccc(C)cc2)c(=O)n(C)c1=O` it was 66% (inactive). The figure for `CCc1ccc(NC(=O)CSc2nc(C)c(C(=O)Nc3ccccc3)c(-c3ccc(OC)c(OC)c3)c2C#N)cc1` is 85% (inactive). The figure for `Clc1ccc(NCc2nc3ccccc3n2CCOc2ccccc2)cc1` is 74% (inactive); for `Cc1ccc2c(CC(=O)Nc3cccc(C(F)(F)F)c3)coc2c1` it is 8% (active).

In the case of `CCc1ccccc1NC(=O)CCn1nc(C)c2c(C)n(-c3ccccc3)nc2c1=O`, the survival was 88% (inactive). As for `CC1CCc2c(sc3nc(SCC(=O)Nc4c[nH]c(=O)[nH]c4=O)[nH]c(=O)c23)C1` (configuration not stated), the survival was 107% (inactive). `CC(=O)N1CCc2cc(CNC(=O)Nc3ccc(Br)c(C)c3)ccc21`: the survival was 85% (inactive). The figure for `COc1ccc(N2CC3=C(C2=O)C(c2ccc(O)c(OC)c2)NC(=O)N3C)cc1` (configuration not stated) is 71% (inactive); for `CCCCC(CC)Cn1c(Oc2ccccc2)nc2c1c(=O)n(C)c(=O)n2C` (configuration not stated) it is -2% (active); for `O=C(Nc1ccc(C(=O)N2CCN(c3cccc(Cl)c3)CC2)cc1)c1nsc2ccccc12` it is 63% (inactive). The figure for `COc1cc(OC)cc(C(=O)Nc2ccc(S(=O)(=O)N3CCCCC3c3cccnc3)cc2)c1` (configuration not stated) is 71% (inactive); for `Cc1ccc(NC(=O)C(=O)NCC(c2cccnc2)N2CCN(Cc3ccccc3)CC2)cc1` (configuration not stated) it is 85% (inactive).

As to `CCOc1ccc(-n2c(=O)c3c(C)c(C(=O)N(C)C)sc3n(CC(=O)Nc3c(C)cc(C)cc3C)c2=O)cc1`, the survival was 68% (inactive).

As for `COc1ccc(-n2c(=O)c3sc4ccccc4c3n(Cc3ccccc3)c2=O)cc1`, the survival was 81% (inactive). The figure for `CCOc1ccc(-c2nc(Cn3c(=O)cc(C)c4c(C)nn(-c5ccccc5)c43)c(C)o2)cc1` is 14% (active); for `CC1CCCN(c2csc3ccccc3c2=O)C1` (configuration not stated) it is 97% (inactive); for `Cc1nc2cc(C(F)(F)F)ccc2n1C1CCN(C(=O)C2CC2)CC1` it is 95% (inactive). The figure for `Cc1ccc(NC(=O)N(Cc2cn(C)c3ccccc23)C2CCCCC2)cc1C` is -1% (active); for `COCCCNC(=O)c1ccc(Cn2c(=O)c3ccccc3n(CC(=O)Nc3ccc(C)cc3C)c2=O)cc1` it is 100% (inactive). The figure for `COc1cccc(-n2c(C)nc3c(cnn3-c3ccc(C)c(C)c3)c2=O)c1` is 54% (inactive); for `CCCC(=O)c1cc(F)c(N2CCOCC2)cc1C` it is 121% (inactive). For `CC(Sc1nnc(-c2ccccc2)n1N)C(=O)O` (configuration not stated), the survival was 109% (inactive). Turning to `CCOc1ccc2c(c1)[C@@H]1C=CC[C@@H]1[C@H](c1ccccc1Cl)N2`, the survival is 0% (active). In the case of `Cc1ccc(N2CC(c3nc4ccccc4n3CCC3CCCCC3)CC2=O)cc1` (configuration not stated), the survival was 80% (inactive).

For the compound `CN1CCN(C(c2ccccc2Cl)c2sc3nc(-c4ccco4)nn3c2O)CC1` (configuration not stated), the survival is 129% (inactive).

Turning to `Cc1ccccc1CN1c2ccccc2-c2nc(SCC(=O)NCCc3ccccc3)ncc2S1(=O)=O`, the survival was 53% (inactive). Consider `COc1ccc(CNC(=O)c2cnc3cc(C)ccn3c2=O)cc1`, for which the survival is 85% (inactive).

Turning to `Cc1oc(-c2ccc(Cl)cc2)nc1CN1CCCC(C(=O)NCc2ccc(Cl)cc2)C1` (configuration not stated), the survival is 85% (inactive). For `CCOc1ccccc1NC(=O)CSc1nc2ccccc2nc1N1CCOCC1`, the survival was -11% (active).

Consider `COc1cc(OC)c(NC(=O)Cn2cnc3nc4c(cc3c2=O)CCCC4)cc1Cl`, for which the survival was -6% (active). For `O=C(CSc1nc2c([nH]c3ccccc32)c(=O)n1-c1cccc(Cl)c1)NCc1ccccc1`, the survival was 78% (inactive).

As to `O=C(NCCc1ccc(Cl)cc1)C(=O)NCC(c1ccco1)S(=O)(=O)c1cccs1` (configuration not stated), the survival was -3% (active).

Take `CC1CCN(S(=O)(=O)c2ccc3c(ccn3CCC(=O)NCc3ccccc3F)c2)CC1`: the survival was -6% (active).

For the compound `COC(=O)c1ccc2c(=O)n(CCCCCC(=O)N3CCN(c4ccc(OC)cc4)CC3)c(=O)[nH]c2c1`, the survival is 66% (inactive). In the case of `O=c1c2oc3ccccc3c2n(Cc2cccc(F)c2)c(=O)n1Cc1ccc2c(c1)OCO2` it was 86% (inactive). With `COc1ccc(-c2noc(-c3ccc(NCCc4ccccc4)c([N+](=O)[O-])c3)n2)cc1`, the survival is 84% (inactive).

For the compound `Cc1ccc(CNC(=O)CSc2n[nH]c(-c3ccc(F)cc3)n2)cc1`, the survival was 124% (inactive). In the case of `COc1ccc(-c2nc3ccccc3s2)cc1NC(=O)COc1cccc(C)c1` it was 39% (inactive); in that of `CCOc1ccc(CCNC(=O)c2cc3cc4cc(OC)ccc4nc3s2)cc1OCC`, 117% (inactive).

For `Cc1nc2ccccn2c(=O)c1NC(=O)c1ccc(F)c(F)c1`, the survival is 80% (inactive). In the case of `O=C(c1ccc(F)cc1)n1nc(-c2ccccc2)nc1NCc1ccc(F)cc1` it was 19% (inactive); in that of `O=C(O)c1cc(-c2ccccc2)nn1Cc1ccccc1`, 68% (inactive). The figure for `COc1ccc(Nc2c(-c3ccccn3)nc3ccc(Cl)cn23)cc1` is 96% (inactive); for `CCCCOc1ccccc1CC1C(=O)Nc2ccc(Br)cc21` (configuration not stated) it is 3% (active); for `OCCCn1c(-c2ccc(F)cc2)csc1=Nc1ccc(F)cc1` it is 9% (active). In the case of `Cc1ccc(NC(=O)Cn2c(=O)n(Cc3nc(-c4ccccc4)no3)c(=O)c3cc4c(cc32)OCO4)cc1F` it was 89% (inactive); in that of `CCc1ccc(CNC(=O)c2sc3ncccc3c2-n2c(C)ccc2C)cc1`, -3% (active); in that of `COc1cc(OC)c(NC(c2nnc(-c3ccccc3)o2)c2ccc(F)cc2Cl)cc1Cl` (configuration not stated), 66% (inactive).

For `COC(=O)Cn1c(SCCOc2ccccc2Cl)nc2ccccc21`, the survival is 81% (inactive). In the case of `COc1ccc(-c2noc(CN(C(=O)Cc3ccc(C)cc3)C(C)C)n2)cc1` it was 5% (active); in that of `CCCCCSc1nnc(-c2ccc(Br)cc2)o1`, -1% (active). For the compound `Cc1ccccc1CNC(=O)Cc1csc2ccccc12`, the survival is 94% (inactive).

Consider `Cc1ccc(Nc2c3c(nc4ccccc24)CCC3)cc1F`, for which the survival was 2% (active). The figure for `CCc1nn(CC(=O)NCCc2ccc(OC)c(OC)c2)c(=O)c2cc3occc3n12` is 147% (inactive).

As to `Cc1cccc(NC(=O)CSc2nccn2Cc2ccc(F)cc2)c1C`, the survival is 71% (inactive). In the case of `COc1ccc(NC(=O)c2oc3ccccc3c2NC(=O)Cc2cccs2)cc1` it was 90% (inactive); in that of `CCc1nnc(NC(=O)c2cc(=O)c3cc(C)c(C)cc3o2)s1`, 74% (inactive). In the case of `O=S1(=O)CCC(c2ccccc2)C1` (configuration not stated) it was 100% (inactive). In the case of `COc1ccc(CNC(=O)c2ccc3c(c2)N(C)C(=O)C2CCCCN32)cc1OC` (configuration not stated) it was 59% (inactive); in that of `O=C(CN(C1CCCCC1)S(=O)(=O)c1ccccc1)N1CCCCC1`, 101% (inactive).

Turning to `O=C(CCC(=O)N1CC2CCCN2c2ccccc21)NCc1ccc(F)cc1` (configuration not stated), the survival is -2% (active). The figure for `CCOc1ccc(N(CC)S(=O)(=O)N2CCCC(C(=O)Nc3cc(Cl)ccc3C)C2)cc1` (configuration not stated) is 79% (inactive); for `COc1ccc(CNC(=O)C2CCN(C(=O)N3CCOc4ccc(C)cc43)CC2)cc1` it is 80% (inactive).

Consider `CCN(CC)CCNc1ncnc2c1cnn2-c1cc(Cl)ccc1C`, for which the survival is 98% (inactive). The figure for `Cc1ccc(C)c(Nc2nc(-c3ccccc3)c3cc(Br)ccc3n2)c1` is 42% (inactive); for `Cc1cccc(CCNC(=O)c2nn(C)c3c2CSc2ccccc2-3)c1` it is 87% (inactive). Consider `NC(=O)c1cc2n(n1)C(C(F)(F)F)CC(c1ccc(Cl)cc1)N2` (configuration not stated), for which the survival is 116% (inactive).

On to `CCn1c(SC)nnc1C1CCCN(C(=O)Cc2cccnc2)C1` (configuration not stated), for which the survival was 89% (inactive). In the case of `Fc1ccc(-c2noc3ncnc(NCC4CCN(Cc5ccc(Cl)cc5)CC4)c23)cc1` it was 81% (inactive); in that of `CCCOc1ccc(C2C(=O)N(C3CCC(C)CC3)CC(=O)N2CCC2=CCCCC2)cc1OC` (configuration not stated), 87% (inactive). For `CCOc1ccc(CN2C(=O)c3ccccc3Sc3ccc(C(=O)NC)cc32)cc1`, the survival is 78% (inactive). In the case of `O=C(CSc1nc2c([nH]c3ccccc32)c(=O)n1-c1ccc(F)cc1)NCc1ccco1` it was 88% (inactive); in that of `COc1ccc(C2C=C(c3ccccc3)Nc3nc(NS(=O)(=O)c4ccccc4)nn32)cc1` (configuration not stated), 29% (inactive). `CCc1ccc(O)c(C(=O)c2cnc3cc(-c4ccc(C)cc4)nn3c2)c1`: the survival is 66% (inactive). As to `COc1cc(OC)c(Nc2nc3ccccc3nc2-n2nc(C)cc2C)cc1Cl`, the survival was 80% (inactive).

For `CC1(c2ccccc2)CC(C)(C)N(C(=O)c2cccc(Cl)c2)c2ccccc21` (configuration not stated), the survival was 6% (active). The figure for `CCc1cccc(NCc2ccccc2-c2nnc(-c3ccccc3Cl)o2)c1` is 81% (inactive); for `Cc1ccc(CSc2nc(-c3ccc(C(C)(C)C)cc3)nc3cc(=O)[nH]n23)cc1` it is 113% (inactive).
